From the supplement of paper PMC13380429
Unmarked numbers belong to inactive results.

test system: Vero E6 infected with SARS-CoV-2; experiment: inhibition of SARS-CoV-2 cytopathic effect; higher = more antiviral protection, active = above 15; settings: 8.33 nM; 48 h

Structure (SMILES)	inhibition of SARS-CoV-2 cytopathic effect
O=C1OC(CN2CCOCC2)CN1/N=C/c1ccc([N+](=O)[O-])o1 (stereo not drawn) [furaltadone]	-5.96%
CCN(CC)c1ccc(/C=N/NC(=O)c2ccc(O)cc2)cc1	2.18%
Oc1cc(O)c2c(c1)O[C@H](c1ccc(O)c(O)c1)[C@@H](O)C2 [cianidanol]	0.71%
NS(=O)(=O)c1ccc2c(c1)C1C=CCC1C(c1ccc(Br)cc1)N2 (stereo not drawn)	1.37%
c1nc(CC2CCNCC2)c[nH]1 [immepip]	-3.19%
CCN(Cc1ccncc1)C(=O)C(CO)c1ccccc1 (stereo not drawn) [tropicamide]	4.91%
O=C(/C=C\n1cnc(-c2cc(C(F)(F)F)cc(C(F)(F)F)c2)n1)NNc1cnccn1 [selinexor]	-3.07%
CON [methoxyamine]	-2.53%
CC1C(=O)OC2C(O)C34C5CC(C(C)(C)C)C36C(OC(=O)C6O)OC4(C(=O)O5)C12O (stereo not drawn) [ginkgolide-B]	0.56%
O=C(Nc1c(-c2cccs2)nc2ccccn12)c1ccc(Cl)cc1	-0.43%
C[C@H](c1ccc(F)cc1CCCC(=O)O)N(c1cc(F)ccc1F)S(=O)(=O)c1ccc(Cl)cc1	-1.39%
C[C@]12CC[C@@H]3c4ccc(O)cc4CC[C@H]3[C@@H]1CC[C@@H]2OC(=O)CCC1CCCC1 [estradiol-cypionate]	-1.36%
CCOC(=O)c1c(C)[nH]c2ccc3c(c12)CN1CCc2cc(OC)ccc2C1O3 (stereo not drawn)	2.9%
